Data published in PubChem BioAssay AID2521 (Sanford-Burnham Center for Chemical Genomics, 2010).
The campaign covered roughly 330,000 compounds. About 1,100 (0.33%) were called active. The entries come from a sample that favours actives as a whole. A number with no mark means an inactive call.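 Rule for the calls: active = inhibition above about 40% at 20 µM (limit read from the data); inactive = the rest.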

What follows are compounds tested against Apelin receptor (Homo sapiens) (UniProt P35414) (assay: antagonists of human apelin receptor APJ, primary screen, CHO-K1 cells, beta-arrestin complementation, luminescence (AID 2521;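 note: cells challenged with 10 nM apelin-13 agonist together with compound; plate controls were apelin-13 plus DMSO wells for no effect and DMSO wells lacking apelin-13 for full effect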)). Conditions: at 20 µM, active compounds read high.
Sequence of Apelin receptor (Homo sapiens) (P35414 whole entry, looked up): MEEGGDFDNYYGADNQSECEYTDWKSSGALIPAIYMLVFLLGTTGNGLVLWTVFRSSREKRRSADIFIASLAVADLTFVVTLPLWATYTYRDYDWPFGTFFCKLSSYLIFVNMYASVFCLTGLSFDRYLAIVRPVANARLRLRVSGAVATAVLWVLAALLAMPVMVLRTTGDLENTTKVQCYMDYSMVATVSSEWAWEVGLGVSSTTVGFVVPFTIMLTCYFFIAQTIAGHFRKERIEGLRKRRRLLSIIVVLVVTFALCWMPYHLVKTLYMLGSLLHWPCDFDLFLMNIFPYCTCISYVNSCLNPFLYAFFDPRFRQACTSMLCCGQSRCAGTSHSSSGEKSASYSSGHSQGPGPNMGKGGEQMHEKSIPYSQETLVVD
For `CCC1Nc2ncnc(N3CCN(c4ccccc4)CC3)c2N(Cc2ccc(Cl)cc2)C1=O` (centres undefined), the inhibition was 85.9% (active).
`O=C1C(Cc2ccc(O)cc2)NC(=S)N1Cc1ccccc1` (centres undefined) showed an inhibition of 7.09%.
With `Cc1ccc(NC(=O)C2CC2c2ccccc2)cc1` (centres undefined) the inhibition was 0.756%.
`CCc1ccc2c(c1)C1(NN=C(c3ccccc3)S1)C(=O)N2` (centres undefined) was tested, and the inhibition was 43.3% (active).
`O=C(CN(C(=O)CNC(=O)c1cccs1)c1cccc(F)c1)NC1CCCCC1` gave an inhibition of 15.9%.
`COc1ccc(-c2csc(NC(=O)COC(=O)Cc3ccc(Cl)cc3Cl)n2)cc1` gave an inhibition of 4.6%.
For `C=C(C)C(=O)O[C@H]1C/C(C)=C\C(=O)/C=C(\C)[C@H](O)[C@@H]2OC(=O)C(=C)[C@@H]21`, the inhibition was 13.2%.
In the case of `CCOC(=O)c1cnc(Nc2nc3ccccc3o2)nc1CSC(=S)N1CCCCC1`, the inhibition is reported as 44.1% (active).
Compound `CC(=O)N1c2ccc(S(=O)(=O)N3CCC(C(=O)NCc4ccc(F)cc4)CC3)cc2CC1C` (centres undefined) has an inhibition of 7.14%.
`COc1cc(NS(=O)(=O)c2ccc3ccccc3c2)c2ncccc2c1` was tested, and the inhibition was 65.3% (active).
For `Brc1cc(Br)c(Oc2cc(Br)c(Br)cc2Br)cc1Br`, the inhibition was 11.9%.
For `C=CCOc1ccc(/C=C/C(=O)OCC(=O)NC2CCCCCC2)cc1`, the inhibition was -9.63%.
`O=C(NC1CCCCC1)C1CCC(CNS(=O)(=O)c2ccccc2)CC1` (centres undefined) showed an inhibition of -0.098%.
`COc1cccc(NC(=O)C/C(C)=N/NC(=O)C2CCCCC2)c1` showed an inhibition of -8.71%.
`Cc1c(C(=O)N2CCCc3ccccc32)oc2ccccc12` gave an inhibition of 6.71%.
In the case of `O=C(c1ccccc1Cl)N(Cc1ccccc1F)N1C(=O)CCCC1=O`, the inhibition is reported as -12.8%.
`COc1ccc(NC(=O)CCCC(=O)c2ccccc2)cc1` showed an inhibition of -8.49%.
`Cc1nc(CN2CCN(C(=O)CCc3nnc(Cc4c[nH]c5ccccc45)o3)CC2)cs1` was tested, and the inhibition was 21.1%.
`Cc1csc(NC(=O)CSc2nnc(-c3cccnc3)o2)n1` showed an inhibition of 14.2%.
For `O=[N+]([O-])c1ccccc1S(=O)(=O)Nc1cccc2cccnc12`, the inhibition was 53.5% (active).
With `COc1cc(/C=C2/SC(=S)N(Cc3ccccc3)C2=O)cc(OC)c1O` the inhibition was 44.9% (active).
`S=C(NNC(=S)NC1CC2C=CC1C2)NC1CC2C=CC1C2` (centres undefined) gave an inhibition of 9.22%.
`Cc1ccc(NC(=O)c2sc3nc(N)c(C#N)cc3c2N)cc1` was tested, and the inhibition was 5.56%.
`NC(=O)NC(=O)C(OC(=O)CCNS(=O)(=O)c1ccccc1)c1ccccc1` (centres undefined) was tested, and the inhibition was 12.8%.
For `Cc1ccc(S(=O)(=O)N(Cc2ccc(Cl)cc2)c2ccccc2C(=O)NCc2cccnc2)cc1`, the inhibition was -7.26%.
`O=C(CSc1ncnc2c1nnn2Cc1ccc(F)cc1)NC1CCCC1` showed an inhibition of 23.2%.
Compound `CC1CCCCN1C(=O)CCS(=O)(=O)Cc1ccccc1` (centres undefined) has an inhibition of 11.3%.
`Cc1cc(Cl)nc(NC(=O)Nc2cccc(Cl)c2)n1` gave an inhibition of 12.4%.
In the case of `CCOC(=O)N/N=C/c1cccnc1`, the inhibition is reported as 11.3%.
`c1ccc2cc(CCCc3cc4ccccc4cn3)ncc2c1` showed an inhibition of 9.5%.
For `Cc1cc(CNCc2c(C(=O)N(C)Cc3ccccc3)nc3ccccn23)nn1C`, the inhibition was 12.9%.
For `O=C(c1ccccc1F)N(Cc1ccccc1)Cc1ccccc1`, the inhibition was -6.53%.
`O=S(N1CCCCCC1)C12CC3CC(CC(C3)C1)C2` (centres undefined) showed an inhibition of -12.7%.
`CCc1c(C)sc(NC(=O)c2cccs2)c1C(N)=O` showed an inhibition of 1.68%.
`C/C(=N\NC(=O)c1ccccc1F)c1ccccn1` was tested, and the inhibition was 57.1% (active).
`Cc1cccc(NC(=O)Cc2ccc(Br)cc2)n1` was tested, and the inhibition was -4.98%.
`O=C(CN1C(=O)NC2(CCCC2)C1=O)Nc1ccc(F)c(F)c1F` showed an inhibition of 8.35%.
`COc1ccc(S(=O)(=O)N2CCOCC2)c(C)c1C` was tested, and the inhibition was 3%.
`COc1ccc(N2CCN(C(=O)CNS(=O)(=O)c3ccc(C)c(C)c3)CC2)cc1` was tested, and the inhibition was 3.43%.
With `O=C(O)C1CCCN(CCC=C(c2ccccc2)c2ccccc2)C1` (centres undefined) the inhibition was 6.7%.
Work on `CCO[C@H]1OC(C(=O)O)=C[C@@H](C2CCCCC2)[C@@H]1CCCO` yielded an inhibition of -6.59%.
`O=C(N=C1SC2CS(=O)(=O)CC2N1c1ccccc1)c1ccccc1` (centres undefined) showed an inhibition of -0.987%.
In the case of `COc1ccc(NC(=O)/C(Cl)=C(/Cl)S(=O)Cc2ccc(C)cc2)cn1` (centres undefined), the inhibition is reported as 89.8% (active).
`Cc1ccc(C(=O)OC2=CC(=O)CC(C)(C)C2)cc1` was tested, and the inhibition was -13.7%.
For `COc1ccc(CCC(=O)c2ccc(OC)cc2)cc1`, the inhibition was -11.9%.
Work on `CCOC(=O)[C@H]1CCC[C@@H](NS(=O)(=O)c2ccc(NC(C)=O)cc2)C1` yielded an inhibition of 6.91%.
Compound `CC(Oc1ccccc1F)C(=O)NN` (centres undefined) has an inhibition of -7.83%.
In the case of `COc1ccc(CS(=O)/C(Cl)=C(/Cl)C(=O)Nc2ccc(OC)nc2)cc1` (centres undefined), the inhibition is reported as 67.6% (active).
Work on `COc1ccccc1NC(=O)c1c(Br)cnn1C` yielded an inhibition of -0.0339%.
Work on `CN(C)S(=O)(=O)c1cccc(NC(=S)NCc2ccc3c(c2)OCO3)c1` yielded an inhibition of 3.11%.
With `Cc1cc(/C=N/Nc2ccc([N+](=O)[O-])cn2)c(C)n1-c1cccc(C(=O)O)c1` the inhibition was 42.4% (active).
`CCCn1nc2cc(C(=O)NCc3ccccc3)ccc2c1OCC` showed an inhibition of -8.45%.
Work on `O=C(NC(=S)Nc1ccc(Cl)c(C(=O)O)c1)c1cncc(Br)c1` yielded an inhibition of 35.2%.
`Cc1cccc(N2CCC(NCc3c(C(=O)N4CCCCC4)nc4c(C)cccn34)CC2)c1` was tested, and the inhibition was -3.54%.
`O=C(NCCS(=O)(=O)NCc1ccc(Cl)cc1)c1ccccc1` showed an inhibition of -4.12%.
`COC(=O)c1cc(NC(=O)CN2CCC(C(N)=O)(N3CCCCC3)CC2)cc(C(=O)OC)c1` showed an inhibition of 12.5%.
With `Cc1ccc(C(=O)OC(C)CN2CCOCC2)cc1` (centres undefined) the inhibition was -14.4%.
Compound `CCOc1cccc2c1OC1(CCCCC1)N1N=C(c3cccnc3)CC21` (centres undefined) has an inhibition of -4.03%.
With `CCc1nc2cccnc2n1-c1ccc(C(=O)O)cc1` the inhibition was 1.09%.
